Over roughly 39,000 sequences, “fluorescence intensity (a.u.)” has its median near 4,300; the highest 2% begin near 39,000. The full list was thinned out, with the highest values kept by preference.

In the assay the target is T1, OsSMF1 (Oryza sativa, UniProt Q6ZLB0 1-436).
T1 sequence: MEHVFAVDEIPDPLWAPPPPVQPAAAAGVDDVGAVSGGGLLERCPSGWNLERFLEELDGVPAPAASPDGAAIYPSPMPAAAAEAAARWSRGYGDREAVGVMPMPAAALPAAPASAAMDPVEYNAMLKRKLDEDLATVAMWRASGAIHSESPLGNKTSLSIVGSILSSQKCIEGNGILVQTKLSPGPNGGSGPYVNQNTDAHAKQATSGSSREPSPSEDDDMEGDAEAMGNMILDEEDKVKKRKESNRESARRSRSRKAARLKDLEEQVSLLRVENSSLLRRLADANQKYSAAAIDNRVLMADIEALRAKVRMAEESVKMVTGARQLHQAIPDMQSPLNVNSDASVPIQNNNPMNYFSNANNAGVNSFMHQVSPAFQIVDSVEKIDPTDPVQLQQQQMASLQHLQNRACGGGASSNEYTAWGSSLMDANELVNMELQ
The assay is described as follows: protein-binding microarray (RPBM); PBS, 2% BSA, 51.3 ng/ul salmon testes DNA, 50 uM zinc acetate, 200 nM TF, 25 C, 1 h; high values mean tight binding. The following applies: protein: recombinant; tags: N-terminal polyhistidine and DsRed monomer fusion (pET32a); chain copies: 2; label: CyDye5-dUTP incorporated in the synthesized complementary strand; 3' TTTTT single-stranded linker to array surface; dsDNA, one strand shown. In outline: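 The binding signal is fluorescence intensity per array feature (arbitrary units). Readings came from an Axon 4000B scanner after a washed, 2% BSA-blocked, double-stranded custom Agilent array had been incubated for 1 h at 25 °C with 200 nM protein and 50 µM zinc acetate. The protein was a Ni–NTA-purified transcription factor fused N-terminally to polyhistidine and DsRed, expressed in E. coli BL21-CodonPlus.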
Regarding “ATATAGCATGTCAAGATATTTGGGTGATATGTACTATGTACGGAGTCACCTAGTGCAG”, the binding signal was 4580 fluorescence intensity (a.u.).
As for “TATAAAATTTCGCAATAACGACGAAAGTATTAAACGGACACGGAGTCACCTAGTGCAG”, the binding signal is 56200 fluorescence intensity (a.u.).
For “GTAAGGCGTCCATGTGATGTCATTGTTGATGGGCAAGTGCCGGAGTCACCTAGTGCAG” the value was 6430 fluorescence intensity (a.u.); for “GGAAATAGTAAATAGCTACTACCAAGCCATAAGCTTACTACGGAGTCACCTAGTGCAG”, 17900 fluorescence intensity (a.u.).
Then “ATCCAATCTGAGCCGTCCGCTGTACACCGTAGATCTATATCGGAGTCACCTAGTGCAG”, with 3450 fluorescence intensity (a.u.).
Then “TTATAATATATATAATAAATAAATGTATGTTTACTTATAGCGGAGTCACCTAGTGCAG”, with 19300 fluorescence intensity (a.u.).
For the sequence “GAGAAAGGAACAACTACAAAAGACACACATATATACTATGCGGAGTCACCTAGTGCAG”, the binding signal is 39400 fluorescence intensity (a.u.).
As to “TCAATGATATTTATGTGTGTGACATGTATGTCGAGTTCGTCGGAGTCACCTAGTGCAG”, the binding signal was 4360 fluorescence intensity (a.u.).
Regarding “CTTCGTCTCCTCCTCCTCCACGTCATCCGCCTCCGCCTCCCGGAGTCACCTAGTGCAG”, the binding signal is 26000 fluorescence intensity (a.u.).
As for “CCCAACTGTTCTTTCCGTCACGTCACGCACAAGTCAAAATCGGAGTCACCTAGTGCAG”, the binding signal is 5230 fluorescence intensity (a.u.).
Then “CGGAAACAGATCATCAAACCCATACGTCAGTGATCCAAGTCGGAGTCACCTAGTGCAG”, with 3410 fluorescence intensity (a.u.); and “ATAAGGGCCAGCATGTACGTGACAGTGCCATTCGGGCCCACGGAGTCACCTAGTGCAG”, with 4850 fluorescence intensity (a.u.); and “AAGGTGAGGTTGGTCAACATTTGTCATCAAATTTTGATCACGGAGTCACCTAGTGCAG”, with 3400 fluorescence intensity (a.u.).
In the case of “AACCTCAATGTTCCACGTCATCATTAATTTACAGCCGTTGCGGAGTCACCTAGTGCAG”, the binding signal is 39400 fluorescence intensity (a.u.).
For “ACTTGTCACTTGGTTCACACTAAGAGCACTTGACATATCTCGGAGTCACCTAGTGCAG” the value was 17900 fluorescence intensity (a.u.); for “CTTCAGTTATGTTAATTACATGTCATTTGTTTTGTTACAACGGAGTCACCTAGTGCAG”, 4920 fluorescence intensity (a.u.).
For “AAACGAATCTAGGAATATATGTGACACATCATAGTACTACCGGAGTCACCTAGTGCAG” the value was 4370 fluorescence intensity (a.u.).
“TAAGCTCCAAAGCCAGCTATAGCATGAGCTCCAAAATATACGGAGTCACCTAGTGCAG”: the binding signal was 45700 fluorescence intensity (a.u.).
Then “CAGTTGACCGCCACGTAGAACCTGTTCCTCCAGCTCACCACGGAGTCACCTAGTGCAG”, with 9340 fluorescence intensity (a.u.).
Then “TTTCGGTCATGAAAACTCAGGACCAAATTTCATCCAAATACGGAGTCACCTAGTGCAG”, with 29300 fluorescence intensity (a.u.); and “ATAGAAACATAGCGTGACACAACATAACAAACCAATGCAACGGAGTCACCTAGTGCAG”, with 4630 fluorescence intensity (a.u.).
For “CAAAGGAACACATCTGGGTCATCAGACAACTCAATAGAGTCGGAGTCACCTAGTGCAG” the value was 43000 fluorescence intensity (a.u.).
As to “ATAATAAACTGAGAGGAGGATAGTAATATGTACTTAGTAACGGAGTCACCTAGTGCAG”, the binding signal was 48400 fluorescence intensity (a.u.).
Then “ATCGATCAGGCAATGAACCCATTATTGTTTGCCTCCAAAACGGAGTCACCTAGTGCAG”, with 34100 fluorescence intensity (a.u.).
Then “GGGCCTCCCCTCCTCCCTTCGCTGGCGAGAGGACGGAGACCGGAGTCACCTAGTGCAG”, with 3400 fluorescence intensity (a.u.); and “GGCTAGCCAGCGACCGACCGGCGGCCACCGTGGCGGGATTCGGAGTCACCTAGTGCAG”, with 4850 fluorescence intensity (a.u.).
For “GAAGATAGTACTAACTATATTTTGTAACGGAGAGATTGTTCGGAGTCACCTAGTGCAG” the value was 4130 fluorescence intensity (a.u.); for “CCGCACGCGCTCCCTTCACCCACCTCGATCGAGCTCCATGCGGAGTCACCTAGTGCAG”, 3570 fluorescence intensity (a.u.).
Turning to “CCACAAACATGCAAGACCAAATTCAACTTCTACAAGTTGTCGGAGTCACCTAGTGCAG”, the binding signal was 13900 fluorescence intensity (a.u.).
Then “GTAGTCGTAATGTCATCGTCATCGACATCGATGTGTTGCTCGGAGTCACCTAGTGCAG”, with 4940 fluorescence intensity (a.u.); and “GGCCCACGCCGGCAGATCAGGTGGGGAGAGAAGCTCCGCCCGGAGTCACCTAGTGCAG”, with 14700 fluorescence intensity (a.u.).
For “AAGAAACAACACACGTTAGCATTTCACTGCTATTAAGTTCCGGAGTCACCTAGTGCAG” the value was 5010 fluorescence intensity (a.u.); for “TATGTTGAGTTTGAATTTGTATATTTATGAAATGGCATATCGGAGTCACCTAGTGCAG”, 33000 fluorescence intensity (a.u.); for “GTGTGCTCTTGCATACATACTTGGGCTTATCTAGCTGCGTCGGAGTCACCTAGTGCAG”, 5510 fluorescence intensity (a.u.).
“TCCCACATTAAATTTACTCATTAGTTGTTAGGAATCGACACGGAGTCACCTAGTGCAG”: the binding signal was 20600 fluorescence intensity (a.u.).
Then “GCTTTCAAAGCACTCAATTTTCCAGGTCATAACTGTTTTCCGGAGTCACCTAGTGCAG”, with 5050 fluorescence intensity (a.u.); and “GGCGTATTCCAAAAGCCTTGGCCACCATTATTGCGTGGCACGGAGTCACCTAGTGCAG”, with 6820 fluorescence intensity (a.u.); and “GGGATAAAGAGAGGATGACACGTGGGACCCACATGTCAGCCGGAGTCACCTAGTGCAG”, with 12400 fluorescence intensity (a.u.).
Then “CGACATTAAAGATTATGAATATTATGGGCAAATATAGGTCCGGAGTCACCTAGTGCAG”, with 57600 fluorescence intensity (a.u.); and “GACAGATGTGCTGAGTGCTGACGTGGTTAAACTAACCTCGCGGAGTCACCTAGTGCAG”, with 16100 fluorescence intensity (a.u.); and “GCTTAATAAATTCGTCTCGCGGTTTAATGTTGGATTCTGTCGGAGTCACCTAGTGCAG”, with 3670 fluorescence intensity (a.u.).
Then “TTGACAATGTGGTGCTACAGTAAATATTTGATAATGATGGCGGAGTCACCTAGTGCAG”, with 3330 fluorescence intensity (a.u.).

Source of the values: PMC7819943, “Rice protein-binding microarrays: a tool to detect cis-acting elements near promoter regions in rice”.
